Assay in all cases: NCI-60 one-dose screen, 48 h (100 = growth as untreated, 0 = no growth, -100 = all killed)
What all share (details): 10 µM unless noted

Assay [1] relates to NCI-H23 lung.
For assay [2], the system named is NCI-H226 lung.
Assay [3] has as its system NCI-H322M lung.
Assay [4] concerns HOP-62 NSCLC.
The subject of assay [5] is NCI-H460 lung.
Assay [6] has as its system HOP-92 NSCLC.
The subject of assay [7] is NCI-H522 lung.
For assay [8], the system named is A549/ATCC NSCLC.
For assay [9], the system named is 786-0 renal.
For assay [10], the system named is COLO 205 colon.

The panel holds about 83,000 compounds, 20% with a hit somewhere; the sample as a whole holds those more often.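 Results are percent growth after 48 hours of single-concentration exposure. 100 means growth as in untreated cells, lower positive values show inhibition; negative values down to -100 show cell death.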 Unmarked numbers belong to inactive results. Calls of active or inactive are those of the source. The calls were made as follows: active = growth percent below 10; inactive = the rest.

In the case of `COc1ccc(/C=C/C(c2cc(OC)c(OC)c(OC)c2)n2cncn2)cc1` (stereo not given), the growth in assay [1] was 67%; in assay [2], 76%; in assay [3], 61.2%; in [4], 41.8%; in assay [5] it was 22.1%; in [6], 40.3%. Moreover, the growth was 28.4% in [7], 35.5% in assay [8], 39.6% in assay [9] and 30.7% in assay [10].
On to `O=C(Nc1cc(Cl)ccc1O)c1cccc(Nc2ccnc(C(F)(F)F)c2)c1`, for which the growth in assay [1] was 11.6%; in assay [2] it was 54.2%; in [3], 59.1%; in assay [4], 64.8%; in assay [5], 30.5%; in assay [6], 53.6%. Besides, the growth in assay [7] was 30.6%; in assay [8], 37.1%; in [9] it was 49.3%; in assay [10], 90.9%.
With `Nc1ccc(-c2csc(-n3[nH]c(=O)ccc3=O)n2)cc1`, the growth is 98% in assay [1]; 92.2% in assay [2]; 103% in assay [3]; 107% in [4]; 102% in assay [5]; 103% in assay [6]. Besides, the growth in [7] was 93.4%; in assay [8], 101%; in assay [9], 87.1%; in assay [10], 109%.
With `O=C(N/N=C\c1cccc([N+](=O)[O-])c1)N/N=C/c1cccc([N+](=O)[O-])c1`, the growth is 101% in [1]; 92.4% in assay [2]; 104% in assay [3]; 92.9% in [4]; 107% in assay [5]; 105% in assay [6]. Further, the growth in assay [7] was 98.9%; in assay [8], 100%; in assay [9] it was 111%; in [10] it was 119%.
Turning to `CN1C(=O)/C(=C2\SC(=Nc3ccccc3)N(Nc3ccccc3)C2=O)c2ccccc21`, the growth in assay [1] is 94.1%; in assay [2], 93.8%; in assay [3], 95.4%; in assay [4] it was 88.1%; in assay [5], 101%; in assay [6] it was 100%. Also, the growth in [7] is 94.5%; in assay [8], 98.6%; in [9] it was 107%; in assay [10] it was 112%.
On to `CN(C)CCCC1(c2ccc(F)cc2)OCc2cc(-c3cc4ccccc4s3)ccc21` (stereo not given), for which the growth in assay [1] was 76.8%; in [2], 67.9%; in assay [3] it was 56.8%; in assay [4], -65.8% (active); in assay [5] it was -78.1% (active); in [6], 26.8%. The growth in [7] is -9.87% (active); in assay [8], -67.1% (active); in assay [9], 57.8%; in [10], -65.6% (active).
On to `O=C(O)/C=C/C(=O)Nc1cccc(Cn2nnc3cc(Cl)c(Cl)cc32)c1`, for which the growth in assay [1] was 97.3%; in assay [2] it was 89.8%; in assay [3], 101%; in [4] it was 98.4%; in assay [5] it was 105%; in assay [6], 97.5%. In addition, the growth is 96.2% in assay [7], 102% in [8], 99.7% in [9] and 112% in [10].
Take `Cc1cccc(N2CCC(=O)NC2=S)c1`: the growth was 98.5% in [1]; 97.3% in [2]; 101% in [3]; 110% in [4]; 104% in [5]; 105% in assay [6]. Also, the growth in assay [7] was 97%; in assay [8], 99.1%; in assay [9], 103%; in assay [10], 119%.
For `Cn1cc(-c2ccc(-c3cn(C)c4ccc(Cl)cc34)[nH]2)c2cc(Cl)ccc21`, the growth in assay [1] was 10.9%; in assay [2], 6.47% (active); in assay [3] it was 41.4%; in assay [4], 9.58% (active); in assay [5], -60.2% (active); in assay [6] it was -36% (active). The growth in [7] was -33.8% (active); in assay [8] it was -48.3% (active); in [9] it was 41%; in assay [10] it was -91.5% (active).
Take `COc1ccc(C(=O)Cn2c(C(=O)c3ccc(Cl)cc3)nc3ccccc32)cc1`: the growth in assay [1] is 78.3%; in assay [2] it was 87.4%; in assay [3], 89.7%; in assay [4], 81.8%; in assay [5], 86.9%; in assay [6] it was 59.3%. For the same molecule, the growth was 14.8% in [7], 68.1% in [8], 64.6% in [9] and 111% in assay [10].
Turning to `CC1=C(CCC(C)NCc2ccc(OCCCN3CCCCC3)cc2)C(C)(C)CCC1` (stereo not given), the growth in assay [1] was -42.9% (active); in [2] it was -32.7% (active); in assay [3] it was -40.5% (active); in assay [4], -67.6% (active); in assay [5], -77% (active); in assay [6], -83% (active). Besides, the growth in assay [7] was -79.4% (active); in assay [8] it was -64.2% (active); in [9] it was -85.6% (active); in assay [10] it was -70.9% (active).
In the case of `COc1ccc(/C=C2\COc3ccc(O)cc3C2=O)cc1`, the growth in assay [1] was 109%; in assay [2], 104%; in assay [3], 100%; in [4], 103%; in assay [5] it was 104%; in assay [6] it was 110%. Besides, the growth in assay [7] was 37.7%; in [8], 97.8%; in assay [9] it was 92.2%; in [10], 110%.
In the case of `O=C(Nc1ncc(Cc2cc(C(F)(F)F)ccc2Cl)s1)c1cccs1`, the growth in assay [1] was 58.2%; in [2] it was 76.5%; in assay [3], 65.5%; in assay [4] it was 42.5%; in [5], 32.2%; in [6] it was 47.1%. The growth in assay [7] was 35.2%; in assay [8] it was 37.8%; in assay [9] it was 79.6%; in assay [10], 56.2%.
